Measured values: PubChem BioAssay (NCI)
About 83,000 compounds went through this panel and 20% of them were active in at least one assay; those are over-represented in the sample as a whole.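 Plates (96-well) were seeded with cells, treated with compound at one concentration, and incubated for 48 hours before percent growth was determined.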 A number with no mark means an inactive call. The source made the active and inactive calls. Rule for the calls: active = growth percent below 10; inactive = the rest.

Columns and labels:
Test in all cases: NCI-60 one-dose screen, 48 h (100 = growth as untreated, 0 = no growth, -100 = all killed)
SR leukemia = details: 10 µM unless noted
RPMI-8226 leukemia = details: 10 µM unless noted
OVCAR-8 ovarian = details: 10 µM unless noted
OVCAR-5 ovarian = details: 10 µM unless noted
OVCAR-4 ovarian = details: 10 µM unless noted
SK-OV-3 ovarian = details: 10 µM unless noted
IGROV1 ovarian = details: 10 µM unless noted
OVCAR-3 ovarian = details: 10 µM unless noted
HS 578T breast = details: 10 µM
NCI/ADR-RES ovarian = details: 10 µM unless noted

Row | SMILES | growth (SR leukemia) | growth (RPMI-8226 leukemia) | growth (OVCAR-8 ovarian) | growth (OVCAR-5 ovarian) | growth (OVCAR-4 ovarian) | growth (SK-OV-3 ovarian) | growth (IGROV1 ovarian) | growth (OVCAR-3 ovarian) | growth (HS 578T breast) | growth (NCI/ADR-RES ovarian)
1 | Cc1ccc(N=CNN=C(N)N)cc1 | 76.9% | 99.4% | 91% | 99.5% | 94.5% | 104% | 103% | 112% | 140% | 108%
2 | COC(=O)/C=C/c1cc(OC(C)=O)c2c(c1)[C@@H](C(=O)OC)[C@H](c1ccc(OC(C)=O)c(OC(C)=O)c1)O2 | 10.8% | 3.3% (active) | 11% | 20.6% | 30.4% | 36.4% | 12.2% | -21.9% (active) | 7.01% (active) | -5.91% (active)
3 | OC(c1cc(-c2ccc(C(F)(F)F)cc2)nc(-c2ccc(C(F)(F)F)cc2)c1)C1CCCCN1 (stereo not given) | -64.8% (active) | -48.4% (active) | -64.5% (active) | -77% (active) | -92% (active) | -74.3% (active) | -65.2% (active) | -90.4% (active) | -55.5% (active) | -68.6% (active)
4 | Fc1ccc2c(CN3CCO[C@H](COc4cccc(Cl)c4)C3)c[nH]c2c1 | 37.3% | 12.5% | 33.3% | 85.8% | 71.2% | 85.7% | 63% | 36.7% | 64.8% | 47.3%
5 | Nc1nc(N)c2cc(Sc3ccc(Cl)cc3)ccc2n1 | 7.93% (active) | 20.1% | 34.8% | 39.4% | 70.2% | 59.7% | 22.9% | 25.7% | 45.4% | 36.2%
6 | COc1ccc2cc(-c3nc(C)c(C(C)=O)c(-c4ccc(C)cc4)n3)ccc2c1 | 108% | 86.9% | 93.4% | 93.1% | 92% | 97.5% | 101% | 94.3% | 86% | 92.5%
7 | Cc1cc(Cl)c2ccc(N(C)C)cc2n1 | 87.3% | 97% | 102% | 105% | 105% | 97.4% | 106% | 104% | 96.9% | 104%
8 | CCCCCCCCCCCCCCCCOc1ccc(S(=O)(=O)N(C)C)cc1[N+](=O)[O-] | 81.6% | 107% | 102% | 101% | 101% | 79.2% | 98.5% | 117% | 80.4% | 115%
9 | COc1ccc(-c2nc(-c3ccccc3OCc3ccccc3OC)nc(C)c2C(C)=O)cc1 | 78.8% | 73% | 86.9% | 94.1% | 94.9% | 96.1% | 89.7% | 102% | 72.8% | 83.7%
10 | Cc1[nH]nc2ccc3nc(-c4ccc5[nH]ncc5c4)c4c(c3c12)CCCC4 | 1.09% (active) | 13% | 28.2% | 46.6% | 38.4% | -19.6% (active) | 11.9% | 32.8% | -6.38% (active) | 40%
11 | CC(=O)O[C@H]1[C@H](CC#CC#CC[C@@H]2C[C@]3(C)[C@H]4CC=C5[C@H]6[C@@H](C)[C@H](C)CC[C@]6(C(=O)NCCN(CCN)CCN)CC[C@@]5(C)[C@]4(C)CC[C@H]3C(C)(C)[C@H]2OC(C)=O)C[C@]2(C)[C@H]3CC=C4[C@H]5[C@@H](C)[C@H](C)CC[C@]5(C(=O)NCCN(CCN)CCN)CC[C@@]4(C)[C@]3(C)CC[C@H]2C1(C)C | 53.9% | 26.6% | 3.13% (active) | 54.6% | 97.4% | 89.2% | 62.3% | 89% | 70.6% | 49.2%
12 | CCc1ccc2c(c1)N(CCO)C1=C(C(=O)OC1)C2c1cccc(Cl)c1 (stereo not given) | 20.2% | 20.3% | 27% | 30.3% | 63.8% | 27.2% | 31.2% | -35.9% (active) | 7.46% (active) | 8.16% (active)
13 | CCCCn1c(-c2ccc(F)cc2)nc2cc(OC)c(OC)cc2c1=O | 34.4% | 40.2% | 109% | 108% | 112% | 120% | 79.4% | 106% | 101% | 93.9%
14 | CNCc1ccccc1CN(CC(=O)Nc1ccc2c(c1)CC1(C2)C(=O)Nc2ncccc21)C(=O)C(C)(C)C (stereo not given) | 110% | 106% | 98.9% | 109% | 104% | 108% | 92.4% | 114% | 95.9% | 108%
15 | C/C=C(\C)C(C(=O)NC1CCCCC1)N(C(=O)C1CCc2cc(F)ccc2O1)c1ccc([N+](=O)[O-])cc1 (stereo not given) | 101% | 79.1% | 88.4% | 93.4% | 79% | 90.5% | 85.8% | 89.4% | 80.2% | 85.7%
16 | COc1ccc(/C=C2\N=C(c3cccnc3)N(c3ccccc3)NC2=O)cc1 | 92.7% | 68.5% | 95.9% | 103% | 99.7% | 130% | 115% | 95.9% | 92% | 100%
17 | COc1cc(NC(C)CCCN)c2ncccc2c1Oc1ccc(Cl)cc1 (stereo not given) | 53.2% | 63% | 84.8% | 84.6% | 56.3% | 98.6% | 64.6% | 60% | 70% | 77.3%
18 | CC(=O)O[C@H]1[C@H](CC#CC#CC[C@@H]2C[C@]3(C)[C@H]4CC=C5[C@H]6[C@@H](C)[C@H](C)CC[C@]6(C(=O)NCCCCCCCCN)CC[C@@]5(C)[C@]4(C)CC[C@H]3C(C)(C)[C@H]2OC(C)=O)C[C@]2(C)[C@H]3CC=C4[C@H]5[C@@H](C)[C@H](C)CC[C@]5(C(=O)NCCCCCCCCN)CC[C@@]4(C)[C@]3(C)CC[C@H]2C1(C)C | 123% | 95.6% | 108% | 108% | 114% | 108% | 99.1% | 100% | 110% | 98.1%
19 | O=C1OC(c2ccc(-c3ccccc3)cc2)=C/C1=C/c1c(Cl)cccc1Cl | 69.6% | 84.1% | 105% | 91.7% | 89.8% | 96.7% | 95.4% | 97.1% | 85.6% | 99.3%
20 | COc1ccc(C(=O)c2cc(C)c(OC)c(C)c2)cc1OC(=O)CCl | 2.99% (active) | 11.2% | 6.89% (active) | 39.6% | 47.4% | 20.6% | 25.7% | -15.5% (active) | 44.4% | 7.11% (active)
21 | Cc1cc(-c2nnc(/C=C/c3ccc4c(c3)OCO4)o2)n[nH]1 | 18.7% | 66.5% | 91.5% | 92.2% | 96.8% | 80.6% | 40.7% | 63.4% | 80% | 31.3%
22 | CCNC(=S)N(Cc1ccccc1)Cc1ccccc1 | 72% | 110% | 103% | 91% | 124% | 105% | 113% | 123% | 136% | 106%
23 | Oc1[nH]c2ccc(Cl)cc2c1/C=c1/ccc2c(c1)N=C(c1ccc(F)cc1)N=2 | 8.49% (active) | 69.2% | 84.7% | 103% | 79.4% | 87.4% | 5.76% (active) | 72% | 68.1% | 44.3%
24 | CCN(CC)CCCC(C)Nc1cnc(C(=O)Nc2ccc(Cl)c3cccnc23)cn1 (stereo not given) | 1.42% (active) | 2.2% (active) | 27.3% | 53.3% | 51.3% | 79.5% | 44.2% | -23.7% (active) | 51.4% | 52.2%
25 | CCSc1ccc([C@@H]2[C@@H](N)C(=O)N2c2cc(OC)c(OC)c(OC)c2)cc1 | 14.4% | 18% | 32.4% | 42.7% | 54.4% | 44% | 47.9% | -23.8% (active) | 34.5% | 3.99% (active)
